Reference: PubChem BioAssay AID1159580 (chemical genetic matrix, 2015)
Hit rate of the full screen: of about 5,500 compounds, about 2,000 (36%) were called active. About 18% were inconclusive and are not listed. Rule as the data show it: active = normalized growth mostly below about 0.91 (no sharp cut-off); inconclusive = no clear call, values can overlap the other calls; inactive = mostly above about 0.92. Some of the results follow.

Assay: chemical genetic growth profiling, strain panel (AID 1159580);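 also: tested at 20 µM; growth read once vehicle control cultures reached saturation at 30 °C; 1 = growth at the plate median or of vehicle wells; lower values mean less growth of the strain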
Details: growth OD

Measured: normalized growth

C[C@]12CCC(=O)C=C1CCC1C2[C@@H](O)C[C@@]2(C)C1CC[C@]2(O)C(=O)CO (stereo partly drawn)
inactive: S. cerevisiae deletion strains, locus YJR075W, strain HOC1, hits give low values 1.01 | S. cerevisiae deletion strains, locus YKL009W, strain mrt4, hits give low values 0.992 | S. cerevisiae deletion strains, locus YKL068W, hits give low values 1.01 | S. cerevisiae deletion strains, locus YKL085W, strain MDH1 (second series), hits give low values 0.998 | S. cerevisiae deletion strains, locus YKL085W, strain MDH1, hits give low values 0.998 | S. cerevisiae deletion strains, locus YKL160W, strain elf1, hits give low values 0.955 | S. cerevisiae deletion strains, locus YKR001C, strain vps1, hits give low values 0.971 | S. cerevisiae deletion strains, locus YKR026C, strain gcn3, hits give low values 0.993 | S. cerevisiae deletion strains, locus YKR091W, strain srl3, hits give low values 0.999 | S. cerevisiae deletion strains, locus YLL001W, strain dnm1, hits give low values 0.994 | S. cerevisiae deletion strains, locus YLL026W, hits give low values 0.982 | S. cerevisiae deletion strains, locus YLL041C, strain sdh2, hits give low values 0.99 | S. cerevisiae deletion strains, locus YLR027C, strain aat2, hits give low values 1 | S. cerevisiae deletion strains, locus YLR039C, strain RIC1, hits give low values 1.05 | S. cerevisiae deletion strains, locus YLR058C, strain SHM2, hits give low values 1.02 | S. cerevisiae deletion strains, locus YLR102C, strain apc9, hits give low values 0.993 | S. cerevisiae deletion strains, locus YLR113W, strain HOG1, hits give low values 0.99 | S. cerevisiae deletion strains, locus YLR221C, strain rsa3, hits give low values 0.985 | S. cerevisiae deletion strains, locus YLR258W, strain gsy2, hits give low values 0.971 | S. cerevisiae deletion strains, locus YLR262C, strain YPT6 (second series), hits give low values 1 | S. cerevisiae deletion strains, locus YLR262C, strain YPT6, hits give low values 1.08 | S. cerevisiae deletion strains, locus YLR268W, strain sec22, hits give low values 0.977 | S. cerevisiae deletion strains, locus YLR320W, strain mms22, hits give low values 0.986 | S. cerevisiae deletion strains, locus YLR330W, strain CHS5, hits give low values 1.01 | S. cerevisiae deletion strains, locus YLR342W, strain FKS1 (second series), hits give low values 1.01 | S. cerevisiae deletion strains, locus YLR342W, strain FKS1, hits give low values 0.999 | S. cerevisiae deletion strains, locus YLR357W, strain rsc2, hits give low values 0.957 | S. cerevisiae deletion strains, locus YLR370C, strain arc18, hits give low values 1 | S. cerevisiae deletion strains, locus YLR371W, strain rom2, hits give low values 0.971 | S. cerevisiae deletion strains, locus YLR384C, strain iki3, hits give low values 0.998 | S. cerevisiae deletion strains, locus YLR418C, strain cdc73, hits give low values 1.01 | S. cerevisiae deletion strains, locus YML016C, strain PPZ1, hits give low values 1.02 | S. cerevisiae deletion strains, locus YML032C, strain rad52, hits give low values 1.01 | S. cerevisiae deletion strains, locus YML120C, strain ndi1, hits give low values 1.01 | S. cerevisiae deletion strains, locus YML124C, strain tub3, hits give low values 0.994 | S. cerevisiae deletion strains, locus YMR058W, strain fet3, hits give low values 1.01 | S. cerevisiae deletion strains, locus YMR078C, strain ctf18, hits give low values 0.998 | S. cerevisiae deletion strains, locus YMR125W, strain sto1, hits give low values 0.96 | S. cerevisiae deletion strains, locus YMR129W, hits give low values 0.993 | S. cerevisiae deletion strains, locus YMR205C, strain PFK2, hits give low values 0.967 | S. cerevisiae deletion strains, locus YMR223W, strain ubp8, hits give low values 0.993 | S. cerevisiae deletion strains, locus YMR231W, strain pep5, hits give low values 1 | S. cerevisiae deletion strains, locus YMR263W, strain SAP30, hits give low values 1.02 | S. cerevisiae deletion strains, locus YMR307W, strain GAS1, hits give low values 1.04 | S. cerevisiae deletion strains, locus YNL067W, strain RPL9B, hits give low values 1.02 | S. cerevisiae deletion strains, locus YNL071W, strain lat1, hits give low values 1.01 | S. cerevisiae deletion strains, locus YNL153C, strain GIM3, hits give low values 1.03 | S. cerevisiae deletion strains, locus YNL183C, strain NPR1, hits give low values 0.939 | S. cerevisiae deletion strains, locus YNL209W, strain ssb2, hits give low values 0.99 | S. cerevisiae deletion strains, locus YNL233W, strain BNI4, hits give low values 1.02 | S. cerevisiae deletion strains, locus YNL248C, strain rpa49, hits give low values 0.989 | S. cerevisiae deletion strains, locus YNL250W, strain rad50, hits give low values 1.01 | S. cerevisiae deletion strains, locus YNL271C, strain bni1, hits give low values 0.995 | S. cerevisiae deletion strains, locus YNL298W, strain CLA4, hits give low values 1.01 | S. cerevisiae deletion strains, locus YNL307C, strain MCK1, hits give low values 0.995 | S. cerevisiae deletion strains, locus YNL322C, strain KRE1 (second series), hits give low values 0.969 | S. cerevisiae deletion strains, locus YNL322C, strain KRE1, hits give low values 1.01 | S. cerevisiae deletion strains, locus YNR049C, strain mso1, hits give low values 0.999 | S. cerevisiae deletion strains, locus YNR052C, strain pop2, hits give low values 0.999 | S. cerevisiae deletion strains, locus YOL012C, strain htz1 0.617 | S. cerevisiae deletion strains, locus YOL147C, strain pex11, hits give low values 1.02 | S. cerevisiae deletion strains, locus YOR001W, strain rrp6, hits give low values 1.01 | S. cerevisiae deletion strains, locus YOR061W, strain CKA2, hits give low values 1.02 | S. cerevisiae deletion strains, locus YOR069W, strain VPS5, hits give low values 1.01 | S. cerevisiae deletion strains, locus YOR070C, strain gyp1, hits give low values 0.966 | S. cerevisiae deletion strains, locus YOR080W, strain dia2, hits give low values 1.01 | S. cerevisiae deletion strains, locus YOR083W, strain WHI5, hits give low values 0.945 | S. cerevisiae deletion strains, locus YOR106W, strain vam3, hits give low values 0.971 | S. cerevisiae deletion strains, locus YOR136W, strain idh2, hits give low values 0.985 | S. cerevisiae deletion strains, locus YOR144C, strain elg1, hits give low values 0.995 | S. cerevisiae deletion strains, locus YOR184W, strain ser1, hits give low values 0.993 | S. cerevisiae deletion strains, locus YOR231W, strain MKK1, hits give low values 0.99 | S. cerevisiae deletion strains, locus YOR265W, strain rbl2, hits give low values 0.985 | S. cerevisiae deletion strains, locus YOR270C, strain vph1, hits give low values 0.996 | S. cerevisiae deletion strains, locus YOR290C, strain snf2, hits give low values 0.983 | S. cerevisiae deletion strains, locus YOR316C, strain cot1, hits give low values 0.994 | S. cerevisiae deletion strains, locus YPL051W, strain arl3, hits give low values 0.927 | S. cerevisiae deletion strains, locus YPL055C, strain LGE1, hits give low values 1.02 | S. cerevisiae deletion strains, locus YPL078C, strain atp4, hits give low values 0.97 | S. cerevisiae deletion strains, locus YPL106C, strain sse1, hits give low values 0.926 | S. cerevisiae deletion strains, locus YPL240C, strain hsp82, hits give low values 0.992 | S. cerevisiae deletion strains, locus YPL256C, strain CLN2, hits give low values 0.949 | S. cerevisiae deletion strains, locus YPR119W, strain clb2, hits give low values 0.99 | S. cerevisiae deletion strains, locus YPR141C, strain kar3, hits give low values 0.999 | S. cerevisiae deletion strains, locus YPR163C, strain tif3, hits give low values 0.986 | S. cerevisiae deletion strains, locus YPR167C, strain met16, hits give low values 0.991 | S. cerevisiae deletion strains, strain wtn01, hits give low values 0.972 | S. cerevisiae strains, strain wild type, hits give low values 1.02
